The values that follow come from PubChem BioAssay (NCI).

What all share (test): NCI-60 one-dose screen, 48 h (100 = growth as untreated, 0 = no growth, -100 = all killed)
The test system of one test is HCT-15 colon. Conditions: 10 µM unless noted.
A further test concerns HT29 colon. Conditions: 10 µM unless noted.
Another test has as its system SNB-75 CNS. Conditions: 10 µM unless noted.
The test system of the next test is SNB-19 CNS. Conditions: 10 µM unless noted.
A further test deals with U251 CNS. Conditions: 10 µM unless noted.
A further test concerns PC-3 prostate. Conditions: 10 µM unless noted.
The next test concerns SK-MEL-5 melanoma. Conditions: 10 µM unless noted.
For a further test, the system named is UACC-62 melanoma. Conditions: 10 µM unless noted.
The next test concerns LOX IMVI melanoma. Conditions: 10 µM unless noted.
For the next test, the system named is SK-MEL-28 melanoma. Conditions: 10 µM unless noted.
For a further test, the system named is EKVX NSCLC. Conditions: 10 µM.
For another test, the system named is SN12C renal. Conditions: 10 µM unless noted.
The test system of a further test is TK-10 renal. Conditions: 10 µM unless noted.
The subject of a further test is ACHN renal. Conditions: 10 µM unless noted.
Another test concerns CAKI-1 renal. Conditions: 10 µM unless noted.
The next test has as its system A498 renal. Conditions: 10 µM unless noted.
In a further test the test system is CCRF-CEM leukemia. Conditions: 10 µM.
Another test concerns MOLT-4 leukemia. Conditions: 10 µM unless noted.
The next test relates to SK-MEL-2 melanoma. Conditions: 10 µM unless noted.
The test system of a further test is UO-31 renal. Conditions: 10 µM unless noted.

Molecules are shown by their SMILES. About 83,000 compounds went through this panel and 20% of them were active in at least one assay; those are over-represented in the sample as a whole.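 Cell lines were cultured in 96-well plates, exposed to a single compound concentration, and assessed for percent growth 48 hours later.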 Values without a mark were called inactive. Calls of active or inactive are those of the source. How the source made its calls: active means growth percent below 10; inactive means the rest.

As to `O=C(CN1CCN(c2cccc(Cl)c2)CC1)N1CCN(c2nnc(-c3ccc(Cl)cc3)c(-c3ccc(Cl)cc3)n2)CC1`, the growth in the test with HCT-15 colon is 52.9%; in the test with HT29 colon, 59.3%; with SNB-75 CNS it was 97.6%; in the test on SNB-19 CNS it was 77.6%; in the test with U251 CNS it was 71.7%; in the test on PC-3 prostate it was 25.4%. In addition, the growth was 61.6% in the test with SK-MEL-5 melanoma; 71.4% with UACC-62 melanoma; 71.5% in the test with LOX IMVI melanoma; 93.8% in the test with SK-MEL-28 melanoma; 59% in the test with EKVX NSCLC; 75.7% in the test with SN12C renal. The growth in the test with TK-10 renal was 90.2%; with ACHN renal, 65.3%; in the test on CAKI-1 renal, 105%; in the test with A498 renal, 63.1%; in the test on CCRF-CEM leukemia, 48.7%; with MOLT-4 leukemia it was 36.4%.

As for `CCCCCCCCCCCCCCCCCC1=NCCN1CCNC(C)=O`, the growth with HCT-15 colon was 74.6%; with HT29 colon, 57.3%; in the test on SNB-75 CNS it was 83.5%; with SNB-19 CNS, 101%; in the test on U251 CNS, 79.1%; in the test on PC-3 prostate, 80.3%. Also, the growth was 102% with SK-MEL-5 melanoma; 107% in the test on UACC-62 melanoma; -14.6% (active) in the test with LOX IMVI melanoma; 111% in the test with SK-MEL-2 melanoma; 80% with EKVX NSCLC; 104% with SN12C renal. The growth was 83.2% with UO-31 renal; 103% in the test with TK-10 renal; 87.6% with CAKI-1 renal; 78.4% with A498 renal; 40.3% in the test with CCRF-CEM leukemia; 62.6% with MOLT-4 leukemia.

Take `Cc1ccccc1-n1c(C)nc2cc(NC(=O)c3ccc(Cl)cc3)ccc2c1=O`: the growth is 63.7% in the test on HCT-15 colon; 62.9% with HT29 colon; 103% in the test on SNB-75 CNS; 75.9% in the test on SNB-19 CNS; 77.6% in the test with U251 CNS; 61.2% with PC-3 prostate. Besides, the growth in the test with SK-MEL-5 melanoma is 0.858% (active); with UACC-62 melanoma it was 42.2%; in the test on LOX IMVI melanoma, 69.4%; with SK-MEL-28 melanoma it was 79.5%; in the test on EKVX NSCLC, 51.5%; in the test on SN12C renal, 68.6%. The growth is 77.8% in the test on UO-31 renal; 48.1% in the test with ACHN renal; 58.8% in the test on CAKI-1 renal; 60.6% with A498 renal; 52.7% in the test on CCRF-CEM leukemia; 71.7% in the test on MOLT-4 leukemia.

`COC(=O)C(Cc1cnc[nH]1)N1CC(=O)N2[C@@H](c3ccccc3)SC[C@H]2C1=O` (stereo not given in full): the growth is 107% with HCT-15 colon; 104% in the test on HT29 colon; 120% in the test on SNB-75 CNS; 106% in the test with SNB-19 CNS; 95.2% in the test on U251 CNS; 97.4% in the test on PC-3 prostate. For the same compound, the growth is 131% in the test on SK-MEL-5 melanoma; 106% in the test with UACC-62 melanoma; 97.7% with LOX IMVI melanoma; 117% in the test on SK-MEL-28 melanoma; 101% in the test with EKVX NSCLC; 107% in the test with SN12C renal. In addition, the growth is 88.4% in the test on UO-31 renal; 106% in the test with ACHN renal; 94.1% with CAKI-1 renal; 95.9% with A498 renal; 99.6% in the test with CCRF-CEM leukemia; 99.7% with MOLT-4 leukemia.

For `CC1(C)C(O)NC(Cl)=C(C#N)C1(C#N)C#N` (stereo not given), the growth in the test on HCT-15 colon is 153%; in the test on HT29 colon, 101%; in the test with SNB-75 CNS, 98.4%; with SNB-19 CNS, 105%; with U251 CNS, 110%; with PC-3 prostate, 114%. In addition, the growth is 114% with SK-MEL-5 melanoma; 131% in the test with UACC-62 melanoma; 109% in the test on LOX IMVI melanoma; 97.6% in the test on SK-MEL-2 melanoma; 102% in the test with EKVX NSCLC; 127% with SN12C renal. Besides, the growth in the test with UO-31 renal is 81.3%; with TK-10 renal, 143%; in the test on ACHN renal, 127%; in the test on CAKI-1 renal, 177%; in the test with A498 renal, 103%; in the test on CCRF-CEM leukemia, 78.8%. The growth in the test with MOLT-4 leukemia was 103%.

With `CCCCn1c(Cc2ccc(OC)cc2)nc2cc(OC)c(OC)cc2c1=O`, the growth in the test with HCT-15 colon is 93.4%; with HT29 colon, 101%; in the test with SNB-75 CNS, 87.5%; in the test with SNB-19 CNS it was 84.7%; with U251 CNS it was 87.8%; in the test with PC-3 prostate, 91.8%. The growth with SK-MEL-5 melanoma was 36.6%; in the test with UACC-62 melanoma, 59.6%; with LOX IMVI melanoma, 90.2%; with SK-MEL-28 melanoma, 90.6%; with EKVX NSCLC it was 44.8%; with SN12C renal, 88.6%. Moreover, the growth is 74.7% in the test with UO-31 renal; 67.2% in the test with TK-10 renal; 80.9% with ACHN renal; 62% in the test with A498 renal; 53.1% in the test on CCRF-CEM leukemia; 49.1% in the test on MOLT-4 leukemia.

Turning to `COC1=CC(c2ccc[nH]2)=N/C1=C\c1[nH]c(C)c(C(=O)CCCCC(=O)NC(C)(C)C)c1C`, the growth was -31.8% (active) in the test with HCT-15 colon; 3.41% (active) in the test with HT29 colon; 41.5% with SNB-75 CNS; 70.1% in the test with SNB-19 CNS; 22% in the test on U251 CNS; -31.3% (active) in the test on PC-3 prostate. The growth in the test with SK-MEL-5 melanoma was 50.8%; in the test with UACC-62 melanoma, 69.1%; with LOX IMVI melanoma, -34.4% (active); in the test with SK-MEL-2 melanoma, 98%; with SN12C renal it was 55.3%; with UO-31 renal it was 18%. For the same compound, the growth in the test on TK-10 renal was -18.2% (active); with ACHN renal, 71.8%; in the test with CAKI-1 renal, 34.1%; in the test on CCRF-CEM leukemia it was 68.5%; in the test on MOLT-4 leukemia, 21.2%.

As for `Cc1ccc(C(=O)Nc2ccc(CN3CCN(C)CC3)c(C(F)(F)F)c2)cc1C#Cc1cncc2ncccc12`, the growth was -92.9% (active) in the test on HCT-15 colon; -89.3% (active) in the test on HT29 colon; -83.9% (active) in the test on SNB-75 CNS; -99.3% (active) in the test with SNB-19 CNS; -93.8% (active) with U251 CNS; -69.3% (active) with PC-3 prostate. Moreover, the growth is -99.3% (active) in the test with SK-MEL-5 melanoma; -84.8% (active) with UACC-62 melanoma; -79% (active) in the test with LOX IMVI melanoma; -78.7% (active) in the test with SK-MEL-2 melanoma; -71.8% (active) with EKVX NSCLC; -98.2% (active) in the test on SN12C renal. For the same compound, the growth with UO-31 renal was -96.3% (active); with TK-10 renal, -98.8% (active); in the test with ACHN renal, -98.9% (active); in the test on CAKI-1 renal, 1.96% (active); in the test with A498 renal it was -95.5% (active); in the test with CCRF-CEM leukemia, -56.2% (active). The growth with MOLT-4 leukemia was -58.9% (active).
